Rows were chosen to be rich in hits. Some 19% of all compounds tested hit in one or more screens of this group.
HT1080-NT tox – qHTS for induction of synthetic lethality in tumor cells producing 2HG: qHTS for the HT-1080-NT fibrosarcoma cell line. HT-1080-NT fibrosarcoma viability, CellTiter-Glo ATP luminescence, 48 h. Potency, µM (titrated, usually from 46.1 µM), for the others: at the top dose activity, negative = less viability, usual class: cytotoxic. 360,000 compounds, 1.6% hits. AID 686970, 2013;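 note: NT is the 2HG producing partner of a matched IDH1 knockdown line; potency is the fitted concentration of half-maximal effect; 0% = DMSO-treated cells and -100% = media-only wells without cells; nearly all actives have a fitted effect of over 55% in size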
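Fibrosarcoma NT cells, 750 per well in 5% FBS RPMI, were exposed to compound for 48 hours. Viability: CellTiter-Glo luminescence.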
ELG1 repair inh – qHTS screen for small molecules that inhibit ELG1-dependent DNA repair in human embryonic kidney (HEK293T) cells expressing luciferase-tagged ELG1 | HEK293T ELG1-luciferase reporter, luminescence, 16 h; DNA damage induced by 5-fluorouridine | Potency, µM (titrated, usually from 46.1 µM), for inactives: at the top dose activity change, negative = inhibition, most hits filed as inhibitors | 330,000 compounds, 2.3% hits; note: potency is the fitted concentration of half-maximal effect; nearly all actives have a fitted effect of over 55% in size
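Reporter activity after DNA damage by 5-fluorouridine is monitored. Compound-treated cells incubate 16 hr at 37 °C, then ONE-Glo is added for 30 min before luminescence reading.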
IL-1B inflam inh – qHTS for Inhibitors of Inflammasome Signaling: IL-1-beta AlphaLISA Primary Screen. THP-1 LPS/ATP IL-1B secretion, AlphaLISA, 16 h; stronger effect = lower value. activity change, % at 57.5 µM. 360,000 compounds, 4.7% hits. AID 743279, 2014; in the data active = activity change below about -50%; inconclusive = mostly about -30% to -49%
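Secreted IL-1B measured by AlphaLISA bead assay after 16 h compound exposure of THP-1 cells; compounds (final up to 57.5 uM) added 1 h before LPS (250 ng/mL) and ATP (1.25 mM) stimulation; lower signal means less secretion.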
HT1080 IDH1KD tx – qHTS for induction of synthetic lethality in tumor cells producing 2HG: qHTS for the HT-1080-IDH1KD cell line; AID 686971, 2013; 360,000 compounds, 2% hits; Potency, µM (top dose mostly 46.1 µM), inactives show at the highest dose activity, negative = toxicity, usual class: cytotoxic; HT-1080 IDH1 knockdown viability, ATP luminescence, 48 h;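 note: potency is the fitted concentration of half-maximal effect; 0% = DMSO wells and -100% = cell-free medium wells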
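Cytotoxicity counter-line: IDH1KD HT-1080, 48 h, CellTiter-Glo. Curves classed by r2, magnitude and activity.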
DT40 TDP1 no CPT – qHTS for Inhibitors of human tyrosyl-DNA phosphodiesterase 1 (TDP1): qHTS in cells in absence of CPT | DT40 Tdp1-/- hTDP1 cells, no CPT, ATP luminescence, 48 h | Potency, µM (series often up to 46.2 µM), inactives show at the top dose activity change, negative = growth inhibition, usual class: inhibitors | 420,000 compounds, 15% hits; note: potency is the fitted concentration of half-maximal effect; nearly all actives have a fitted effect of over 55% in size
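Growth of hTDP1-complemented DT40 Tdp1-knockout cells is measured by ATP luminescence after at least 48 hr compound exposure at 37 °C, with DMSO substituting for the 20 nM CPT used in the parallel screen.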
DT40 TDP1 CPT – qHTS for Inhibitors of human tyrosyl-DNA phosphodiesterase 1 (TDP1): qHTS in cells in presence of CPT | chicken DT40 Tdp1-/-;hTDP1 cells + 20 nM CPT, ATP luminescence, 48 h | Potency, µM (series often up to 46.2 µM), inactives show at the highest dose activity change, negative = growth inhibition, hits mostly inhibitors | 420,000 compounds, 12% hits | AID 686979, 2013; note: potency is the fitted concentration of half-maximal effect; nearly all actives have a fitted effect of over 55% in size
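Chicken DT40 Tdp1-/- cells complemented with human TDP1, 400 cells/well, exposed to compounds plus 20 nM camptothecin for at least 48 h at 37 C; viability read as ATP content by CellTiter-Glo luminescence.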
* hit, by the source's call; ? = inconclusive; . = not tested or not shown; [ ] = dose if it differs, or a comment. Unless noted, calls come from the whole dose curve; as a rule, active = well fitted curve in the direction sought with a large enough effect; inconclusive = small, poorly fitted or top-dose-only effect, or another doubt; inactive = no such curve, though single readings can be large; an effect the other way counts as inactive or inconclusive. Unless noted, % is set by controls: 0 for no effect and ±100 for the full control effect.

SMILES	HT1080-NT tox	ELG1 repair inh	IL-1B inflam inh	HT1080 IDH1KD tx	DT40 TDP1 no CPT	DT40 TDP1 CPT
COc1cccc(/C=C2/Sc3ccc(C(=O)NCCN4CCCCCC4)cc3NC2=O)c1	?	?	-27.3	-16.4%	?	?
Cc1cc(NC(=O)CCS(=O)(=O)c2cc(Br)cc3c2N(C(=O)C2CC2)CC3)ccc1Br	.	.	.	.	-18.3%	-11.8%
Cc1ccc(S(=O)(=O)Nc2cccc3cccnc23)cc1	-1.9%	?	-97.5*	-19.9%	20.6µM*	?
CC(=O)c1ccc(N2CCN(C(=O)Nc3ccc(F)cc3F)CC2)cc1	16.4%	0.1%	-10.4	4.9%	-22.3%	?
CCOC1=C2[C@@H](CN(S(=O)(=O)c3ccc(C)cc3)[C@H]2c2ccccc2)[C@H]2C(=O)N(c3ccccc3)C(=O)[C@H]2C1	?	.	-1.3	8.1%	-6.4%	2.8%
COC(=O)CSc1nc(C)c(C)c(C)c1C(N)=O	23.4%	-3.1%	5.6	19.4%	-1.1%	9.8%
CC(C)(C)c1ccc(CC(=O)N2CCC2(C)C(=O)NS(=O)(=O)c2cccc(F)c2)cc1 (stereo not given)	2.8%	.	34.8	-4.2%	12.8%	-11.6%
c1cncc(-c2nc3cc4ccccc4cc3[nH]2)c1	-27.7%	?	-84.5*	-16.2%	?	?
O=C(Nc1ccc2oc(-c3ccccc3Cl)nc2c1)c1cncc(Br)c1	?	?	-24.1	-9.4%	11.6µM*	7.31µM*
COc1ccc(S(=O)(=O)N2CCCc3ccccc32)cc1[N+](=O)[O-]	8.2µM*	?	38.5	8.2µM*	-9.7%	-23.1%
Cn1c(=O)c2cc(NC(=O)CCc3cccnc3)ccc2n1Cc1ccc(F)cc1	-4.1%	.	-2.6	-4.7%	?	16.4µM*
CC(C)Cn1cc(NC(=O)N2CCN(c3ccc(F)cc3)CC2)c2ccccc2c1=O	.	.	.	.	18.4µM*	14.6µM*
O=c1c(Cl)c(Cl)cnn1-c1ccccc1	4.11µM*	18.4µM*	-98.8*	4.61µM*	3.26µM*	2.91µM*
O=[N+]([O-])c1cccc(N=NN(CCO)c2cccc([N+](=O)[O-])c2)c1	?	-28.2%	4.1	-25.2%	?	-20.7%
Cc1ccc2nc(SCC(=O)Nc3cccc(S(=O)(=O)N(C)C)c3)[nH]c2c1	-14.9%	?	-20.6	-12.9%	16.4µM*	?
Cc1ccc(C(=O)OCC(=O)N2c3ccccc3NC(=O)C2(C)C)cc1S(=O)(=O)N1CCCCC1	-18.6%	?	-19.2	-19.0%	14.6µM*	?
Cc1cc(C)c(NC(=O)CN2C(=O)c3cccnc3Sc3ccccc32)c(C)c1	.	.	.	.	-30.6%	?
COc1ccc(C2/C=C\CN(C(=O)c3ccc(C)cc3)CC(=O)N2Cc2ccc(F)cc2)cc1 (stereo not given)	-1.8%	-5.2%	7.0	-10.4%	?	-29.6%
O=C(NNC(=O)C1COc2ccccc2O1)c1ccccc1O (stereo not given)	-0.2%	18.0%	5.1	-0.2%	16.4µM*	?
COC(=O)c1c(NC(=O)CN2C(=O)NC3(CCc4ccccc4C3)C2=O)sc2c1CCCCC2 (stereo not given)	-20.2%	4.9%	24.0	-13.7%	25.9µM*	20.6µM*
COc1cc(-c2cnc3c(NC=O)cc(-c4ccccc4Cl)cn23)cc(OC)c1OC	?	.	126.0	?	1.03µM*	0.82µM*
Cc1ccc(-n2c(C)nc3c(cnn3-c3ccccc3Cl)c2=O)cc1C	16.9%	-4.2%	12.1	-0.8%	-27.0%	-9.0%
CNc1nc(-c2ccccc2Cl)nc2ccccc12	.	.	.	.	-23.1%	-17.2%
OC(COc1ccc2ccccc2c1)CN1CCCC1 (stereo not given)	?	19.5%	-24.4	-20.3%	-10.6%	-19.9%
CC(C)(C)NC(=O)C(c1ccc(C#N)cc1)n1c(=O)c(-c2ccco2)nc2ccccc21 (stereo not given)	-0.8%	.	-17.7	-4.7%	?	?
SMILES	HT1080-NT tox	ELG1 repair inh	IL-1B inflam inh	HT1080 IDH1KD tx	DT40 TDP1 no CPT	DT40 TDP1 CPT
N#C/C(=N\Nc1cccc([N+](=O)[O-])c1)C(=O)c1ccc(Br)cc1	5.8µM*	1.83µM*	-64.0*	2.59µM*	6.51µM*	5.8µM*
CCOC(=O)c1sc(NC(=O)c2ccco2)c(C#N)c1C	-7.5%	14.4%	11.1	-0.8%	-24.6%	-9.2%
CCOc1cc(C(=O)N=c2sccn2C)cc(Br)c1OC	14.8%	?	?	-5.5%	18.4µM*	18.4µM*
COc1ccc(Cn2ccc3nc(C)c(C(=O)NCc4ccc(C)cc4)cc3c2=O)cc1	.	.	.	.	?	25.9µM*
COc1ccc(S(=O)(=O)Nc2ccc3c(c2)N(C(C)=O)CCC3)cc1OC	-1.1%	0.0%	-4.1	1.9%	?	?
CCCCn1c(=O)[nH]c(=O)c2c1nc(-c1ccc(-c3ccc(F)cc3)o1)n2C	5.2%	-2.2%	32.5	10.8%	?	?
O=C(Cc1ccccc1)NN1C(=O)/C(=C/c2ccccc2C(=O)O)SC1=S	5.1%	5.1%	37.3	4.5%	7.9%	0.5%
O=C(c1cnn2c(C(F)F)cc(C3CC3)nc12)N1CCCC1	3.5%	1.2%	20.6	5.8%	-23.7%	-17.4%
Cc1sc2ncnc(N3CCC(C(=O)N(C)CC(=O)Nc4ccccc4Cl)CC3)c2c1C	-6.6%	7.3µM*	0.0	-20.5%	23.1µM*	16.4µM*
O=c1[nH]c(=O)n(Cc2ccc(Oc3ccccc3)cc2)cc1Br	.	-5.4%	.	.	.	.
CCN1CCN(CCCNC(=O)c2ccc3c(c2)NC(=O)c2ccccc2S3)CC1	-14.1%	?	12.7	-6.5%	?	-24.9%

Compound activity deposited in PubChem by National Center for Advancing Translational Sciences (NCATS).
